These results are taken from PubChem BioAssay (NCATS).

Results filed as inconclusive are left out. Calls of active or inactive are those of the source. Calls follow the shape of the dose curve; as a rule, active = well fitted inhibition curve with a large enough effect; inconclusive = small, poorly fitted or top-dose-only effect; inactive = flat fitted curve, though single readings scatter.
Potency is read from the fitted curve at half-maximal effect.

A short description of the first experiment: qHTS profiling for inhibitors of Plasmodium falciparum proliferation (AID 504749). Also: nearly all actives have a fitted effect of over 60% in size.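 As to activity, negative = inhibition: 0% = DMSO vehicle and full inhibition = artemisinin control.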 The conditions noted are these: P. falciparum in erythrocytes, SYBR Green DNA, 72 h; at 12.8 µM (top of the series); parasite line A. The source says: NIH National Institute of Allergy and Infectious Diseases [NIAID] NIH Chemical Genomics Center [NCGC] MLPCN Grant: None Assay Provider: Xinzhuan Su, NIAID NCGC Assay Overview: Plasmodium falciparum is a virulent malarial parasite that kills 1-2 million people worldwide each year. Transmitted by mosquitoes, the sporozoite form of the parasite enters the blood stream to infect hepatocytes, where they become merozoites that infect red blood cells (erythrocytes). Within erythrocytes, merozoites begin a […] cycle of growth and division, after which the parasite is released to infect new red blood cells. Gametocytes, which form within erythrocytes as well, circulate in the bloodstream and are ingested by the mosquito, thereby completing the life cycle. To profile malarial isolates for differential chemical responses and to identify inhibitors of malarial growth, an assay that measures P. falciparum growth and replication within erythrocytes was employed. This assay uses a DNA binding fluorescent dye (SYBR Green) to detect parasite DNA following cell lysis. Because mature erythrocytes lack DNA, only Plasmodium-derived DNA is detected.
NCGC Assay Protocol Summary: The SYBR Green viability assay was adapted from a method described previously (Plouffe et al., 2008). For screening 3 ul culture medium was dispensed into 1536 well black clear bottom plates (Aurora Biotechnologies) using a Multidrop Combi (Thermo Fisher Scientific Inc.), 23 nL compounds in DMSO were added by a pin tool (Kalypsys), and 5 ul of erythrocytes infected with P. falciparum (0.3% parasitemia, 2.5% hematocrit final concentration) were added. The plates were incubated at 37 C in a humidified incubator in 5% CO2 for 72 h, and 2 ul lysis buffer (20 mM Tris HCl, 10 mM EDTA, 0.16% saponin, 1.6% triton X, 10X SYBR Green I supplied as 10,000X […] by Invitrogen) was added to each well. The plates were mixed for 25 sec with gentle shaking and incubated overnight at room temperature in the dark. The following morning, fluorescence intensity at 485(14) nm excitation and 535(25) nm emission wavelengths was measured on an EnVision (Perkin Elmer) plate reader. Plate reads were normalized relative to the control inhibitor (0.29 uM artemisinin) and vehicle (DMSO) wells present on each plate and then corrected by an algorithm using vehicle-only control plates at the beginning and end of the compound plate stack.
Background: In qHTS, concentration-response curves come from the screen itself.
Take `O=C(O)c1ccccc1-c1c2cc(Br)c(=O)cc-2oc2[c]([Hg])c(O)c(Br)cc12`: the activity, negative = inhibition is 23.4% (inactive).

Staying with this experiment, now noted: P. falciparum in erythrocytes, SYBR Green DNA, 72 h; at 12.8 µM (top of the series); parasite line B.
As to `O=C(O)c1ccccc1-c1c2cc(Br)c(=O)cc-2oc2[c]([Hg])c(O)c(Br)cc12`, the activity, negative = inhibition was 5.61% (inactive).

The experiment is the same for the next values; noted with them: P. falciparum in erythrocytes, SYBR Green DNA, 72 h; at 28.7 µM (top of the series); parasite line A.
Regarding `CCN(CC)CCO[C@H]1CC[C@@]2(C)C(=CC[C@@H]3[C@H]2CC[C@]2(C)C(=O)CC[C@H]32)C1`, the activity, negative = inhibition was -0.0219% (inactive).
Same read-out and setting: under `C[N+](C)(C)CC(=O)[O-]` stands 11.4% (inactive); under `CCN1C[C@]2(COC)[C@H](O)C[C@H](OC)[C@]34C1C([C@H](OC)[C@H]23)[C@]1(OC(C)=O)C2[C@@H](OC(=O)c3ccccc3)C(O)(C[C@H]24)[C@@H](OC)[C@@H]1O`, -2.64% (inactive); under `CO[C@H]1[C@@H](O)CC(OC2[C@@H](O)CC(OC3[C@@H](O)C[C@H](OC4CC[C@@]5(C)C(CCC6C5CC(O)[C@]5(C)[C@H](C7=CC(=O)OC7)CCC65O)C4)O[C@@H]3C)O[C@@H]2C)O[C@@H]1C` (stereo partly specified), -4.67% (inactive).

The same experiment, now with this note: P. falciparum in erythrocytes, SYBR Green DNA, 72 h; at 28.7 µM (top of the series); parasite line B.
Consider `CCN(CC)CCO[C@H]1CC[C@@]2(C)C(=CC[C@@H]3[C@H]2CC[C@]2(C)C(=O)CC[C@H]32)C1`, for which the activity, negative = inhibition is 10.7% (inactive).
On to `C[N+](C)(C)CC(=O)[O-]`, for which the activity, negative = inhibition was 8.81% (inactive).
Consider `CCN1C[C@]2(COC)[C@H](O)C[C@H](OC)[C@]34C1C([C@H](OC)[C@H]23)[C@]1(OC(C)=O)C2[C@@H](OC(=O)c3ccccc3)C(O)(C[C@H]24)[C@@H](OC)[C@@H]1O`, for which the activity, negative = inhibition was -26.7% (inactive).
Still for that read-out and setting: under `CO[C@H]1[C@@H](O)CC(OC2[C@@H](O)CC(OC3[C@@H](O)C[C@H](OC4CC[C@@]5(C)C(CCC6C5CC(O)[C@]5(C)[C@H](C7=CC(=O)OC7)CCC65O)C4)O[C@@H]3C)O[C@@H]2C)O[C@@H]1C` (stereo partly specified) stands 10.4% (inactive).

The experiment is the same for the next values; noted with them: P. falciparum in erythrocytes, SYBR Green DNA, 72 h; parasite line A.
In the case of `Oc1cc[c]([Hg][Cl])cc1`, the Potency is 7.94 µM (active).
With `CC(C)[C@@]1(NC(=O)[C@H]2CC3c4cccc5[nH]cc(c45)C[C@H]3N(C)C2)O[C@@]2(O)C3CCCN3C(=O)[C@@H](Cc3ccccc3)N2C1=O` (stereo partly specified), the Potency was 6.31 µM (active).
As to `CCCCCCCCCC[N+](C)(C)CCCCCCCCCC`, the Potency was 5.01 µM (active).

The experiment is the same for the next values; noted with them: P. falciparum in erythrocytes, SYBR Green DNA, 72 h; parasite line B.
Turning to `Oc1cc[c]([Hg][Cl])cc1`, the Potency was 10 µM (active).
As to `CC(C)[C@@]1(NC(=O)[C@H]2CC3c4cccc5[nH]cc(c45)C[C@H]3N(C)C2)O[C@@]2(O)C3CCCN3C(=O)[C@@H](Cc3ccccc3)N2C1=O` (stereo partly specified), the Potency was 5.01 µM (active).
Take `CCCCCCCCCC[N+](C)(C)CCCCCCCCCC`: the Potency is 6.31 µM (active).
